Columns and labels:
Test in all cases: SELEX-seq (CSI, HT-SELEX, round 3); SELEX-seq: 1x PBS (10 mM phosphate, 137 mM NaCl, 2.7 mM KCl) pH 7.6, 2.5 mM DTT, 50 ng/ul poly dI-dC, 0.1% BSA, 50 nM biotinylated bZIP (1:3 with partner for heterodimers), 100 nM library, room temperature, 1 h, 3 rounds; high values mean tight binding
Details in all cases: protein: recombinant;recombinant; copies: 1;1; dsDNA, one strand shown
[1] = molecular target: T1, JUNB;BATF2 (Homo sapiens;Homo sapiens, UniProt P17275;Q8N1L9 259-332;8-85, |)
T1 sequence 1: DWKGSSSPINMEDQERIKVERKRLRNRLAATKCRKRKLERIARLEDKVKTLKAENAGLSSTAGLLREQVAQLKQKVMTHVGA
T1 sequence 2: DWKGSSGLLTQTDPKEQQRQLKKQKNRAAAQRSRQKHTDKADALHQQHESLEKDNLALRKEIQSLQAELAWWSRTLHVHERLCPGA

[2] = molecular target: T2, JUNB;CREBZF (Homo sapiens;Homo sapiens, UniProt P17275;Q9NS37 259-332;195-272, |)
T2 sequence 1: T1 sequence 1
T2 sequence 2: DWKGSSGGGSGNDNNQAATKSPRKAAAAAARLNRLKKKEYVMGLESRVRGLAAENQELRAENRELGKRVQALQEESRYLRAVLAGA

[3] = molecular target: T3, BATF;HLF (Homo sapiens;Homo sapiens, UniProt Q16520;Q16534 17-90;216-293, |)
T3 sequence 1: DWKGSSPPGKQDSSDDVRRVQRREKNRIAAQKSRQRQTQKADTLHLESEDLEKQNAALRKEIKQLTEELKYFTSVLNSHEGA
T3 sequence 2: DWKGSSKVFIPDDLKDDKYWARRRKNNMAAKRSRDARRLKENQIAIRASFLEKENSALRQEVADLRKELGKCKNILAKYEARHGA

[4] = molecular target: T4, BATF;NFIL3 (Homo sapiens;Homo sapiens, UniProt Q16520;Q16649 17-90;64-134, |)
T4 sequence 1: T3 sequence 1
T4 sequence 2: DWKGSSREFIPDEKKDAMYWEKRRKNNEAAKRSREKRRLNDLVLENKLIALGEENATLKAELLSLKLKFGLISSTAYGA

[5] = molecular target: T5, FOSL1;CEBPE (Homo sapiens;Homo sapiens, UniProt P15407;Q15744 96-169;195-267, |)
T5 sequence 1: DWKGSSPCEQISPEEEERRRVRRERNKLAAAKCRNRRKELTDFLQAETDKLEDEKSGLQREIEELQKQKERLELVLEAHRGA
T5 sequence 2: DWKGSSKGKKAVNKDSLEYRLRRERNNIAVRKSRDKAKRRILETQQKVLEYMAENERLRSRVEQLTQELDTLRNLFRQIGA

[6] = molecular target: T6, FOSL1;FOSL1 (Homo sapiens;Homo sapiens, UniProt P15407;P15407 96-169;96-169, |)
T6 sequence 1: T5 sequence 1
T6 sequence 2: T5 sequence 1

[7] = molecular target: T7, FOSL1;NFE2 (Homo sapiens;Homo sapiens, UniProt P15407;Q16621 96-169;221-337, |)
T7 sequence 1: T5 sequence 1
T7 sequence 2: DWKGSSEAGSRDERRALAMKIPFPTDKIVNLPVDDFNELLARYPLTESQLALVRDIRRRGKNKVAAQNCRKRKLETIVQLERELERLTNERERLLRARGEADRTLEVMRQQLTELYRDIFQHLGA

[8] = molecular target: FOS;BATF (Homo sapiens;Homo sapiens, UniProt P01100;Q16520 128-201;17-90, |)
Chain of FOS;BATF (P01100 other isoform, or with tags, fused parts or gaps |, chain 1 of 2, one chain of several): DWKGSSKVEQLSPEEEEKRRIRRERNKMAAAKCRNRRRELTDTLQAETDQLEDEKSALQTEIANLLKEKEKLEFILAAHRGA

[9] = molecular target: FOS;FOSL1 (Homo sapiens;Homo sapiens, UniProt P01100;P15407 128-201;96-169, |)
Chain of FOS;FOSL1 (P01100 other isoform, or with tags, fused parts or gaps |): as the sequence (P01100 other isoform, or with tags, fused parts or gaps |, chain 1 of 2, one chain of several) above

[10] = molecular target: FOS;NFE2 (Homo sapiens;Homo sapiens, UniProt P01100;Q16621 128-201;221-337, |)
Chain of FOS;NFE2 (P01100 other isoform, or with tags, fused parts or gaps |): as the sequence (P01100 other isoform, or with tags, fused parts or gaps |, chain 1 of 2, one chain of several) above

[11] = molecular target: FOS;NFE2L1 (Homo sapiens;Homo sapiens, UniProt P01100;Q14494 128-201;609-725, |)
Chain of FOS;NFE2L1 (P01100 other isoform, or with tags, fused parts or gaps |, chain 1 of 2): as the sequence (P01100 other isoform, or with tags, fused parts or gaps |, chain 1 of 2, one chain of several) above
Chain of FOS;NFE2L1 (Q14494 other isoform, or with tags, fused parts or gaps |, chain 2 of 2): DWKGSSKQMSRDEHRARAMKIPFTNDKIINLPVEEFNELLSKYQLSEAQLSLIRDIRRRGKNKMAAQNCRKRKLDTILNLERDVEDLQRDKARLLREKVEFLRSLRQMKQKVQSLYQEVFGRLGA

[12] = molecular target: FOS;MAFB (Homo sapiens;Homo sapiens, UniProt P01100;Q9Y5Q3 128-201;212-305, |)
Chain of FOS;MAFB (P01100 other isoform, or with tags, fused parts or gaps |, chain 1 of 2): as the sequence (P01100 other isoform, or with tags, fused parts or gaps |, chain 1 of 2, one chain of several) above
Chain of FOS;MAFB (Q9Y5Q3 other isoform, or with tags, fused parts or gaps |, chain 2 of 2): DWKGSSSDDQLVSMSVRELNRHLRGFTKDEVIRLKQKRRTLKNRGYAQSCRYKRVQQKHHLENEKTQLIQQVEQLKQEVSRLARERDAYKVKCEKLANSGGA

[13] = molecular target: FOS;BATF2 (Homo sapiens;Homo sapiens, UniProt P01100;Q8N1L9 128-201;8-85, |)
Chain of FOS;BATF2 (P01100 other isoform, or with tags, fused parts or gaps |): as the sequence (P01100 other isoform, or with tags, fused parts or gaps |, chain 1 of 2, one chain of several) above

[14] = molecular target: FOS;CREB3 (Homo sapiens;Homo sapiens, UniProt P01100;O43889 128-201;141-221, |)
Chain of FOS;CREB3 (P01100 other isoform, or with tags, fused parts or gaps |, chain 1 of 2): as the sequence (P01100 other isoform, or with tags, fused parts or gaps |, chain 1 of 2, one chain of several) above
Chain of FOS;CREB3 (O43889 other isoform, or with tags, fused parts or gaps |, chain 2 of 2): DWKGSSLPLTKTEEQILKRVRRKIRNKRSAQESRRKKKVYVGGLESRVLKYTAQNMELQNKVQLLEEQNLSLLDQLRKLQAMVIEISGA

[15] = molecular target: FOS;CREB3L3 (Homo sapiens;Homo sapiens, UniProt P01100;Q68CJ9 128-201;234-311, |)
Chain of FOS;CREB3L3 (P01100 other isoform, or with tags, fused parts or gaps |, chain 1 of 2): as the sequence (P01100 other isoform, or with tags, fused parts or gaps |, chain 1 of 2, one chain of several) above
Chain of FOS;CREB3L3 (Q68CJ9 other isoform, or with tags, fused parts or gaps |, chain 2 of 2): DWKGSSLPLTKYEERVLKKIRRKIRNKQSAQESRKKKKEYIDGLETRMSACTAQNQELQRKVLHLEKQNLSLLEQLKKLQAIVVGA

[16] = molecular target: T8, ATF5;CEBPE (Homo sapiens;Homo sapiens, UniProt Q9Y2D1;Q15744 199-275;195-267, |)
T8 sequence 1: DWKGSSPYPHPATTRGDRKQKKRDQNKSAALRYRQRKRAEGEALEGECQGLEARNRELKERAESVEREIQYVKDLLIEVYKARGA
T8 sequence 2: T5 sequence 2

[17] = molecular target: T9, ATF5;JUNB (Homo sapiens;Homo sapiens, UniProt Q9Y2D1;P17275 199-275;259-332, |)
T9 sequence 1: T8 sequence 1
T9 sequence 2: T1 sequence 1

[18] = molecular target: T10, ATF5;BATF (Homo sapiens;Homo sapiens, UniProt Q9Y2D1;Q16520 199-275;17-90, |)
T10 sequence 1: T8 sequence 1
T10 sequence 2: T3 sequence 1

[19] = molecular target: ATF5;FOS (Homo sapiens;Homo sapiens, UniProt Q9Y2D1;P01100 199-275;128-201, |)
Chain of ATF5;FOS (P01100 other isoform, or with tags, fused parts or gaps |): as the sequence (P01100 other isoform, or with tags, fused parts or gaps |, chain 1 of 2, one chain of several) above

[20] = molecular target: T11, ATF5;CREB3L1 (Homo sapiens;Homo sapiens, UniProt Q9Y2D1;Q96BA8 199-275;281-358, |)
T11 sequence 1: T8 sequence 1
T11 sequence 2: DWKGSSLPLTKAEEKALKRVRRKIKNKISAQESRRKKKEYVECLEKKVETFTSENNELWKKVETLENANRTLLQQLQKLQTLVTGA

## ATGACGCAAT
[1]
  binding signal: 0.00872 relative CSI intensity (max = 1)
[2]
  binding signal: 0.0122 relative CSI intensity (max = 1)
[3]
  binding signal: 0.105 relative CSI intensity (max = 1)
[4]
  binding signal: 0.155 relative CSI intensity (max = 1)
[5]
  binding signal: 0.0294 relative CSI intensity (max = 1)
[6]
  binding signal: 0.0097 relative CSI intensity (max = 1)
[7]
  binding signal: 0.18 relative CSI intensity (max = 1)
[8]
  binding signal: 0.00539 relative CSI intensity (max = 1)
[9]
  binding signal: 0.0408 relative CSI intensity (max = 1)
[10]
  binding signal: 0.0862 relative CSI intensity (max = 1)
[11]
  binding signal: 0.49 relative CSI intensity (max = 1)
[12]
  binding signal: 0.0613 relative CSI intensity (max = 1)
[13]
  binding signal: 0.00476 relative CSI intensity (max = 1)
[14]
  binding signal: 0.0275 relative CSI intensity (max = 1)
[15]
  binding signal: 0.00168 relative CSI intensity (max = 1)
[16]
  binding signal: 0.245 relative CSI intensity (max = 1)
[17]
  binding signal: 0.00597 relative CSI intensity (max = 1)
[18]
  binding signal: 0.00602 relative CSI intensity (max = 1)
[19]
  binding signal: 0.024 relative CSI intensity (max = 1)

## ATGACGGAAT
[2]
  binding signal: 0.00176 relative CSI intensity (max = 1)
[7]
  binding signal: 0.0575 relative CSI intensity (max = 1)
[9]
  binding signal: 0.0281 relative CSI intensity (max = 1)
[10]
  binding signal: 0.00162 relative CSI intensity (max = 1)
[11]
  binding signal: 0.00712 relative CSI intensity (max = 1)
[12]
  binding signal: 0.00352 relative CSI intensity (max = 1)
[14]
  binding signal: 0.0131 relative CSI intensity (max = 1)
[15]
  binding signal: 0.00582 relative CSI intensity (max = 1)
[16]
  binding signal: 0.047 relative CSI intensity (max = 1)
[17]
  binding signal: 0.00218 relative CSI intensity (max = 1)
[19]
  binding signal: 0.0159 relative CSI intensity (max = 1)

## ATGATGCAAT
[1]
  binding signal: 0.00121 relative CSI intensity (max = 1)
[2]
  binding signal: 0.00786 relative CSI intensity (max = 1)
[3]
  binding signal: 0.179 relative CSI intensity (max = 1)
[4]
  binding signal: 0.0609 relative CSI intensity (max = 1)
[5]
  binding signal: 0.0136 relative CSI intensity (max = 1)
[6]
  binding signal: 0.00963 relative CSI intensity (max = 1)
[7]
  binding signal: 0.12 relative CSI intensity (max = 1)
[10]
  binding signal: 0.0393 relative CSI intensity (max = 1)
[11]
  binding signal: 0.174 relative CSI intensity (max = 1)
[12]
  binding signal: 0.0246 relative CSI intensity (max = 1)
[14]
  binding signal: 0.00378 relative CSI intensity (max = 1)
[15]
  binding signal: 0.00314 relative CSI intensity (max = 1)
[16]
  binding signal: 0.402 relative CSI intensity (max = 1)
[17]
  binding signal: 0.00145 relative CSI intensity (max = 1)
[18]
  binding signal: 0.00475 relative CSI intensity (max = 1)
[20]
  binding signal: 0.00221 relative CSI intensity (max = 1)

## ATGACGTCAT
[1]
  binding signal: 1 relative CSI intensity (max = 1)
[2]
  binding signal: 1 relative CSI intensity (max = 1)
[3]
  binding signal: 0.814 relative CSI intensity (max = 1)
[4]
  binding signal: 1 relative CSI intensity (max = 1)
[5]
  binding signal: 0.0518 relative CSI intensity (max = 1)
[6]
  binding signal: 1 relative CSI intensity (max = 1)
[7]
  binding signal: 0.466 relative CSI intensity (max = 1)
[8]
  binding signal: 1 relative CSI intensity (max = 1)
[9]
  binding signal: 0.96 relative CSI intensity (max = 1)
[10]
  binding signal: 0.106 relative CSI intensity (max = 1)
[11]
  binding signal: 0.472 relative CSI intensity (max = 1)
[12]
  binding signal: 0.278 relative CSI intensity (max = 1)
[13]
  binding signal: 1 relative CSI intensity (max = 1)
[14]
  binding signal: 1 relative CSI intensity (max = 1)
[15]
  binding signal: 0.751 relative CSI intensity (max = 1)
[16]
  binding signal: 0.364 relative CSI intensity (max = 1)
[17]
  binding signal: 1 relative CSI intensity (max = 1)
[18]
  binding signal: 0.864 relative CSI intensity (max = 1)
[19]
  binding signal: 1 relative CSI intensity (max = 1)
[20]
  binding signal: 1 relative CSI intensity (max = 1)

## ATGACGTAAT
[1]
  binding signal: 0.0936 relative CSI intensity (max = 1)
[2]
  binding signal: 0.0382 relative CSI intensity (max = 1)
[3]
  binding signal: 0.71 relative CSI intensity (max = 1)
[4]
  binding signal: 0.786 relative CSI intensity (max = 1)
[5]
  binding signal: 0.00904 relative CSI intensity (max = 1)
[6]
  binding signal: 0.0331 relative CSI intensity (max = 1)
[7]
  binding signal: 0.129 relative CSI intensity (max = 1)
[8]
  binding signal: 0.0179 relative CSI intensity (max = 1)
[9]
  binding signal: 0.0348 relative CSI intensity (max = 1)
[10]
  binding signal: 0.0286 relative CSI intensity (max = 1)
[11]
  binding signal: 0.12 relative CSI intensity (max = 1)
[12]
  binding signal: 0.0637 relative CSI intensity (max = 1)
[13]
  binding signal: 0.0531 relative CSI intensity (max = 1)
[15]
  binding signal: 0.0238 relative CSI intensity (max = 1)
[16]
  binding signal: 0.189 relative CSI intensity (max = 1)
[17]
  binding signal: 0.0445 relative CSI intensity (max = 1)
[18]
  binding signal: 0.0375 relative CSI intensity (max = 1)
[19]
  binding signal: 0.00734 relative CSI intensity (max = 1)
[20]
  binding signal: 0.00877 relative CSI intensity (max = 1)

## CCTGACGTCA
[1]
  binding signal: 0.0149 relative CSI intensity (max = 1)
[3]
  binding signal: 0.0974 relative CSI intensity (max = 1)
[5]
  binding signal: 0.00153 relative CSI intensity (max = 1)
[6]
  binding signal: 0.0039 relative CSI intensity (max = 1)
[7]
  binding signal: 0.0335 relative CSI intensity (max = 1)
[8]
  binding signal: 0.0057 relative CSI intensity (max = 1)
[10]
  binding signal: 0.00384 relative CSI intensity (max = 1)
[12]
  binding signal: 0.0128 relative CSI intensity (max = 1)
[13]
  binding signal: 0.00375 relative CSI intensity (max = 1)
[14]
  binding signal: 0.0122 relative CSI intensity (max = 1)
[16]
  binding signal: 0.073 relative CSI intensity (max = 1)
[17]
  binding signal: 0.0543 relative CSI intensity (max = 1)
[18]
  binding signal: 0.0188 relative CSI intensity (max = 1)
[19]
  binding signal: 0.0125 relative CSI intensity (max = 1)
[20]
  binding signal: 0.00567 relative CSI intensity (max = 1)
